# Data from paper PMC4336329 (PLoS ONE, 2015).
# Hit rate of the full screen: of about 310,000 compounds, about 14,000 (4.5%) showed an effect of 50% or more. Effects have a minus sign here. The list comes from a sample in which strong results are over-represented; it also holds similar structures and randomly drawn compounds.
# Target: human ether-à-go-go-related gene (hERG) potassium channel (human, UniProt Q12809)
# Assay: primary screen, population patch clamp on CHO cells stably expressing hERG; higher = less effect of the substance
# 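Note: peak tail current of the secondary pulse compared with the same well before compound.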
# Chain of human ether-à-go-go-related gene (hERG) potassium channel (Q12809 whole entry, looked up): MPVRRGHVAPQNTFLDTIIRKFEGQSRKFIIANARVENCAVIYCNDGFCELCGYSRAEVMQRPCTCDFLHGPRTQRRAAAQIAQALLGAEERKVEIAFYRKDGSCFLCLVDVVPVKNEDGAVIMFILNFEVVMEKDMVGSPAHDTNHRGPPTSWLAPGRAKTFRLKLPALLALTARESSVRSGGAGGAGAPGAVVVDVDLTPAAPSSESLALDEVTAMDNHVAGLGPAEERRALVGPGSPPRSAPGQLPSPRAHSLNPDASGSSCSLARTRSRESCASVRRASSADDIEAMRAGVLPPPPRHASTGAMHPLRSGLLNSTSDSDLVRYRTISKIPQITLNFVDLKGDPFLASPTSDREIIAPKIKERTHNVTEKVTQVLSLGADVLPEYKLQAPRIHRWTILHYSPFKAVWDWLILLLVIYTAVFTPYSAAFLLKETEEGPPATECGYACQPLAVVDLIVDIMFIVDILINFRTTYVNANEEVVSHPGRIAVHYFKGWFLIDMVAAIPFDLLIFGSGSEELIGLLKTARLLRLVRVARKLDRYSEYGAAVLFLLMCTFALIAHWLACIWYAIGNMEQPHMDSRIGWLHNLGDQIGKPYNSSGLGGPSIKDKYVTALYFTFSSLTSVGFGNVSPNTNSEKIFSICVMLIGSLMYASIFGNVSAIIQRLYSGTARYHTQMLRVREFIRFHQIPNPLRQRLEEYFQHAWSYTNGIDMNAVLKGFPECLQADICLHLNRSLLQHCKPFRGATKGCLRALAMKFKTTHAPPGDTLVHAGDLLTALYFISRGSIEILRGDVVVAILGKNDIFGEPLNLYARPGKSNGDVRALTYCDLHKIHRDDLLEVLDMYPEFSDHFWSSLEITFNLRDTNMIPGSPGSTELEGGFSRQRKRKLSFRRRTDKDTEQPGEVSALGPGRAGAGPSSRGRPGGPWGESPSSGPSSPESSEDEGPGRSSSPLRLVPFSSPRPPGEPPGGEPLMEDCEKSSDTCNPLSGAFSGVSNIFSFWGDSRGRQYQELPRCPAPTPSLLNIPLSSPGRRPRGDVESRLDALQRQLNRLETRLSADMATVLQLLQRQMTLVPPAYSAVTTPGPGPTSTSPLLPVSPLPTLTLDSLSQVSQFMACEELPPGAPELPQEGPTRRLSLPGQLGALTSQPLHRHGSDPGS
row,SMILES,"hERG current change (%, negative = inhibition) at 10uM [%]"
1,O=C(NCC1CCCO1)C(c1ccco1)N(Cc1ccc(F)cc1)C(=O)CN1C(=O)c2ccccc2S1(=O)=O (stereo not shown),-7.48
2,CC1(OC(=O)C2CCCC2)C(=O)C=C2C=C(c3ccsc3)N(C3CC3)C=C2C1=O (stereo not shown),16.5
3,Cc1ccc(C(=O)N/C(=C/c2cccc([N+](=O)[O-])c2)C(=O)NCC2CCCO2)cc1 (stereo not shown),-68.4
4,COc1ccc(S(=O)(=O)N2CCC(C(=O)NCCCc3ccccc3)CC2)cc1,-35.9
5,CCN1CCN(Cc2ccc(NC(=O)c3ccc(C)c(NC(=O)c4csc(-c5ccncc5)n4)c3)cc2C(F)(F)F)CC1,7.22
6,C#C[C@]1(O)CCC2C3CCC4=Cc5oncc5CC4(C)C3CCC21C (stereo partly shown),-3.2
7,CN(Cc1cccs1)c1ncnc2sccc12,-28.8
8,S=C(NCCSCc1c(Cl)cccc1Cl)Nc1ccccc1,-3.31
9,Brc1ccc([C@H]2CN3CCSC3=N2)cc1.O=C(O)C(=O)O,-35.7
10,O=C(Cc1n[nH]c(=O)c2ccccc12)NC(c1ccccc1)c1ccccc1,6.6
11,CN(C)C(CNc1ncnc2sc3c(c12)CCCCC3)c1ccco1 (stereo not shown),-35.4
12,COc1ccc(C(=O)N2N=C(c3ccc(NS(C)(=O)=O)cc3)CC2c2cccs2)cc1 (stereo not shown),-10.6
13,COc1ccccc1CN1CC(C(=O)N2CCOCC2)CCC1=O (stereo not shown),-14.6
14,COc1ccc(N2CCN(c3oc(-c4ccco4)nc3C#N)CC2)cc1,-47.9
15,CC1CCCN(CCOCCSc2ccccc2)C1.O=C(O)C(=O)O (stereo not shown),-34.5
16,CN(C)CCCn1c2c(c(SCC(=O)Nc3ccc4c(c3)OCCO4)nc1=O)CCC2,-12.2
17,Cc1nc(Cl)c2oc3ccccc3c2n1,9.28
18,Cc1c(NC(=O)COC(=O)CSc2ccc(C(N)=O)cc2[N+](=O)[O-])c(=O)n(-c2ccccc2)n1C,23.1
19,CCCCCCNC(=O)N[C@@H](C(=O)NCCC[C@H]1CN2C(=NC[C@@H]2Cc2ccccc2)N1CCc1cccc(OC)c1)C(C)C,-18.7
20,CCN(c1ccc(F)cc1)S(=O)(=O)c1cccc2nsnc12,2.4
21,O=C(c1ccc([N+](=O)[O-])cc1)N1CCSC1c1ccc(Cl)cc1 (stereo not shown),-76.9
22,COC(=O)C1C2C=CC3(CN(c4cccc(Cl)c4)C(=O)C13)O2 (stereo not shown),2.49

row,SMILES,"hERG current change (%, negative = inhibition) at 10uM [%]"
1,Cc1ccc(C)c(OCCC(=O)OCC(=O)c2c(N)n(C)c(=O)n(C)c2=O)c1,-55.5
2,Cn1cc(-c2nnnn2-c2ccccc2)c(=O)c2ccccc21,-8.94
3,O=C(NCc1nnc2c3ccccc3c(-c3ccccc3)nn12)c1ccccc1Cl,-78.9
4,COc1ccc(NC(=O)[C@@H]2CCCN2C(=O)c2cccs2)cc1S(=O)(=O)N1CCCCC1,-6.06
5,COc1cc(Cn2nnc3ccccc32)cc(Br)c1O,3
6,COc1ccc(NC(=O)CSc2nnc3ccc(-c4ccncc4)nn23)cc1,-30.9
7,COc1ccc(NS(=O)(=O)c2cccc(C(=O)N(C)Cc3ccc(SC)cc3)c2)cc1,-9.93
8,O=C(NCCN1CCN(C(=O)c2ccc(F)cc2)CC1)C(=O)NCc1ccccc1,-73.9
9,COc1cccc(/C=C/C(=O)OCC(=O)NCC2CCCCC2)c1OC,8.32
10,COCCN(Cc1ccccc1)C(=O)c1cccc(S(=O)(=O)N2CCCc3ccccc32)c1,-21.2
11,COc1ccc(CC2(CO)CCN(Cc3cnn(-c4ccccc4)c3)CC2)cc1,-77.6
12,O=C(Nc1ccc(C(F)(F)F)cc1)N1CCN(c2ccnc3cc(Cl)ccc23)CC1,-62.2
13,CCCCCCCN1C(Nc2ccccc2)=NC[C@@H]1C,-68
14,CC(=O)c1c(COC(=O)c2cccc(C)c2)nc2ccccc2[n+]1[O-],-1.95
15,CCOc1ccc(C(=O)CN2CCN(S(=O)(=O)c3ccc(Cl)cc3)CC2)cc1,-40.2
16,Cc1cccn2c(=O)c3cc(C(=O)NCCCn4ccnc4)n(C)c3nc12,-11
17,Cc1cc(C)c2c(=O)[nH]c(SCC(=O)Nc3ccc(N(C)C)cc3)nc2n1,-2.77
18,O=C(Cn1c(CO)nc2ccccc21)NCCc1ccccc1,-3.08
19,O=C1C(=O)N(CCS(=O)(=O)c2ccccc2)c2ccc(F)cc21,8.67
20,COc1cc(OC)c(C(=O)NNC(=S)NC2CCCCC2)cc1OC,16.6
21,COc1ccc(C(=O)NCc2ccon2)cc1OC1CCN(C(C)C)CC1,-45.6
22,O=C(Nc1ccncc1)C1CCN(S(=O)(=O)c2ccccc2)CC1,3.04

row,SMILES,"hERG current change (%, negative = inhibition) at 10uM [%]"
1,CCn1c(CNc2cccc(Cl)c2)nnc1SCC(=O)OC1CCCCC1,-25
2,C=CCNC(=O)CN(Cc1ccccc1)S(=O)(=O)c1ccccc1,-4.02
3,CCCN(CCC)S(=O)(=O)c1cc(Br)cc2c1N(C(=O)CC)CC2,-2.75
4,O=C(CCN1CCCCC1)c1ccc2c(c1)OCO2,-0.169
5,O=C(NCc1cccc(OC(F)(F)F)c1)C1CCC(=O)N(Cc2cccc(F)c2)C1 (stereo not shown),-50.1
6,Clc1cccc(Cl)c1C1N2CCCN12 (stereo not shown),11.4
7,CCCn1cnc2cc(NCc3cccc(OC)c3)ccc21,-67.2
8,CNC(=O)C1CC(=O)N(Cc2ccc(OC)c(OC)c2)C(=Nc2ccc(OC)cc2)S1 (stereo not shown),-6.01
9,O=C(Nc1ccccc1N1CCCCC1)c1ccc(Cl)cc1,12.6
10,Cc1sc2ncnc(NCCCn3ccnc3)c2c1C,-46.1
11,Cl.c1ccc(-c2ccccc2OCCOCCN2CCc3ccccc3C2)cc1,-28.7
12,CC(C)=CCCC(C)CN1CCC(n2nccc2NC(=O)c2ccccc2)CC1 (stereo not shown),-69.6
13,COc1ccc(Cl)cc1Nc1nc(NCCO)nc(N2CCCCC2)n1,-3.45
14,Fc1ccc(-n2cc(CNCCc3ccccn3)c(-c3ccccc3Cl)n2)cc1,-89.9
15,Cc1sc2nc(CSc3ncn[nH]3)[nH]c(=O)c2c1C,33.7
16,O=C(CN(C1CCCCC1)S(=O)(=O)c1ccc(Cl)cc1)NCc1cccnc1,-74.4
17,O=C(Nc1nc2ccccc2n1Cc1ccc(Cl)cc1)c1ccco1,5.47
18,CCCCCCCNC(=O)C1(CC2CC(c3ccccc3)=NO2)CCN(C(=O)c2ccccc2)CC1 (stereo not shown),-70.9
19,CCN(CC)C(=O)N1CCN(C)CC1.O=C(O)CC(O)(CC(=O)O)C(=O)O,23.2
20,COc1cccc(C(=O)N(Cc2ccccc2)Cc2cc3cc4c(cc3[nH]c2=O)OCCO4)c1,-25.3
21,COC(=O)c1c(NC(=O)CC2SCC(C(=O)OC)NC2=O)sc2c1CCCC2 (stereo not shown),-5
22,Cc1ccc(N=C2C(=S)N(c3ccc(C)cc3)C(=N)N2/N=C/c2ccc(Cl)cc2)cc1,-6.29

row,SMILES,"hERG current change (%, negative = inhibition) at 10uM [%]"
1,CCOC(=O)N1CCN(C(=O)CN(c2cccc(C(F)(F)F)c2)S(C)(=O)=O)CC1,-51.1
2,CC(=O)OCC(OC(C)=O)C(OC(C)=O)C(OC(C)=O)C(=O)Nc1ccccc1 (stereo not shown),16.6
3,Cc1ccc(C(=O)Nc2ncccc2O)cc1S(=O)(=O)N1CCCCC1,-14.3
4,COc1cccc(C2CCCN2Cc2nc(-c3cnccn3)no2)c1 (stereo not shown),7.84
5,COc1ccc(O)c(CN2CCCC(N3CCN(c4ccc(F)cc4)CC3)C2)c1 (stereo not shown),-59.7
6,CCOC(=O)Cc1csc(NC(=O)NC2(C(F)(F)F)Oc3ccc(Cl)cc3O2)n1 (stereo not shown),15.8
7,CC(=O)C(Sc1nn(C)c(=S)s1)C(=O)Nc1ccccc1 (stereo not shown),3.73
8,COc1ccc(/C=C2\SC(=O)N(CCC(=O)NCCCn3ccnc3)C2=O)cc1,-43.2
9,CCOc1ccc(N(C(=O)c2ccc(S(=O)(=O)N3CCCC3)cc2)C2C=CS(=O)(=O)C2)cc1 (stereo not shown),-51.9
10,O=C(c1ccccc1NS(=O)(=O)c1ccc(F)cc1)N1CCCCC1,-4.35
11,CCOc1ccc(C(=O)N2CCCC(c3nc(-c4cccs4)no3)C2)cc1 (stereo not shown),-46.9
12,O=C(Nc1nccs1)C1CCN(S(=O)(=O)c2ccccc2)CC1,-14.1
13,COCCn1c(C)cc(C(=O)COC(=O)c2ccc(-n3nc(C)cc3C)cc2)c1C,2.16
14,O=C(O)c1ccc(N2C(=O)CSC2c2cccc([N+](=O)[O-])c2)cc1 (stereo not shown),15.5
15,O=C(NCCCN1CCN(c2ccc(F)cc2)CC1)NC12CC3CC(CC(C3)C1)C2,-73.2
16,O=S(=O)(NCC1(N2CCOCC2)CCCCC1)c1ccc(Cl)cc1C(F)(F)F,-0.581
17,COc1ccc2cnn(-c3ccc(OC(F)(F)Cl)cc3)c(=O)c2c1OC,6.28
18,CCCCC1C(=O)N(c2ccccc2)N(c2ccc(O)cc2)C1=O (stereo not shown),-9
19,CCOC(=O)N1CCC(N2C(=O)c3ccccc3C2Nc2cc(Cl)c(OC)cc2OC)CC1 (stereo not shown),-45.5
